Bioassay records (PubChem BioAssay)
Pf Dd2 growth: Plasmodium falciparum Dd2 growth inhibition; AID 1347417; Potency, µM (highest dose often 28.9 µM), hits mostly inhibitors; P. falciparum Dd2 growth, SYBR Green, 72 h; 120,000 tested, 4.3% active; active means well fitted inhibition curve with a large enough effect; further: nearly all actives have a fitted effect of over 65% in size
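Infected erythrocytes (Dd2, 0.3% parasitemia, 2.5% hematocrit final) are added to compound in RPMI-1640/Albumax II medium, grown 72 h at 37C in low oxygen, then lysed with saponin/Triton-X containing SYBR Green and read by fluorescence.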
Large screens that a line does not name were inactive; ! = a repeat was not active. The entries come from a sample that favours hits as a whole.

CC(=O)NC1(C)CCN(Cc2cnc(-c3ccccc3)s2)CC1	none
COc1ccc(-c2nn(-c3ccccc3C)cc2CN2CCCOCC2)cc1F	none
COc1cc(OC)cc(C(=O)N2C[C@@H](F)C[C@H]2C(=O)N2CCCCC2)c1	none
O=C(c1cnco1)N(CC1CCN(Cc2ccccc2F)CC1)CC1CCCO1 (configuration not stated)	none
Cc1cccc(C(=O)N2CCCCCNC(=O)[C@@H]3CCCC[C@@H]32)c1	none
CC(=O)Nc1ccc(S(=O)(=O)N2CC[C@H](c3nc4ccccc4o3)C2)cc1	none
Cc1cc(CNC(=O)c2ccc3c(c2)n(CC2CC2)c(=O)n3C2CCCCC2)on1	none
N#Cc1cccnc1N1CCN(Cc2cn(-c3ccccc3)nn2)CC1	none
COc1cccc(N2C(=O)NC(=NC3CCCC3)C23CCCN(Cc2ccsc2)C3)c1 (configuration not stated)	Pf Dd2 growth 8.9µM
CCCn1cc(CNC(=O)c2cc3c(s2)CCC(C)C3)cn1 (configuration not stated)	none
Cc1ccccc1CN1CCC(CNc2ncnc3onc(-c4ccc(Cl)cc4)c23)CC1	Pf Dd2 growth 8.9µM
O=C(N[C@H]1CCOC[C@H]1C1CCOCC1)c1cc(=O)[nH]c2ccc(F)cc12	none
Cc1cccc(C)c1NC(=O)CN1C(=O)C(c2ccccc2)=NC12CCCCC2	none
COc1ccc(NC(=O)c2sc3nc4c(cc3c2N)CCCCCC4)cc1	none
COc1ccc(C(=O)NCC(=O)N2CCCCCNC(=O)CC2c2ccccc2)cc1F (configuration not stated)	none
O=C(NCc1cccs1)C1CCc2nc(N3CCN(C(=O)C4CCC4)CC3)sc2C1 (configuration not stated)	Pf Dd2 growth 5µM
COc1ccccc1C(=O)N[C@H]1[C@H](O)[C@H](O)C[C@@H]1c1ccc(C(F)(F)F)cc1	none
Cc1ccc(C)c(S(=O)(=O)NCCn2c(C)cnc2C2CCC2)c1	none
CC(=O)N1CC2(CCCN2C(=O)CCC(=O)O)Cc2ccccc21 (configuration not stated)	none
CCOC(=O)c1sc(NC(=O)c2nc3nc(C)cc(C(F)F)n3n2)c(C(=O)OC)c1C	none
O=C1NC2(CCN(Cc3cccc4ccccc34)CC2)Oc2ccccc21	none
CCOc1ccc(-c2n[nH]c3c2C(c2cccs2)N(c2ccc(Br)cc2)C3=O)cc1 (configuration not stated)	Pf Dd2 growth 3.55µM
Cc1nn2c(c1-c1ccccc1OCc1ccccc1)N(Cc1cccc(O)c1)CCC2	Pf Dd2 growth 2.2µM
COc1ccc([N+](=O)[O-])c(N2CC3CCC(C2)N3CC(F)(F)F)n1	none
COc1cccc(CC(=O)N2CCC3(CC2)CC(Cc2nc(-c4ccncc4)no2)CCO3)c1 (configuration not stated)	none
CO[C@H]1C[C@@H](O)C12CCN(C(=O)c1ccc(OC(F)F)cc1)CC2	none
CCN1C(=O)c2ccccc2Sc2ccc(NC(=O)Nc3ccccc3OC)cc21	none
O=C(NC1CCCCC1)O[C@@H]1CO[C@H]2[C@@H]1OC[C@@H]2n1nnnc1Sc1ccccc1	none
O=C(Cn1cccc1-c1nc(-c2ccc3c(c2)OCO3)no1)Nc1ccccc1	Pf Dd2 growth 2.8µM
Cc1c(C(=O)OC2CCCCCC2)[nH]c2c1C(=O)CC(c1ccccc1Cl)C2 (configuration not stated)	Pf Dd2 growth 10µM
COc1ccc2[nH]c3c(c2c1)CCNC31CCN(C(=O)c2ccc(C)s2)CC1	none
Oc1ccc(-c2nc(C3CC3)nc3c2CN(Cc2ccccc2C(F)(F)F)CC3)cc1	Pf Dd2 growth 2.5µM!
COc1ccc(NC(=O)Cn2cnnn2)c(NC(=O)C(C)C)c1	none
CCCn1cc(-c2ccncc2)cc1C(=O)NC(C)c1ccc(OC)cc1 (configuration not stated)	Pf Dd2 growth 7.94µM
CCCc1nc(C(=O)NC(C)c2cnn(-c3ccccc3)c2C)cs1 (configuration not stated)	none
Cc1c(C(=O)OCC2CCCCC2)[nH]c2c1C(=O)CC(c1ccc(F)cc1)C2 (configuration not stated)	none
COC[C@@H]1CN(c2ncccn2)C[C@H]1C(=O)N1CCOCC1	none
c1ccc(N2CCN(Cc3cccn3-c3nnc(N4CCN(C5CCCCC5)CC4)s3)CC2)cc1	none
CCCn1ccc2oc(C)c(C(=O)N3CCN(c4ccc(OC)cc4)CC3)c2c1=O	none
Cc1ccc(Cl)cc1NC(=O)Cn1ccn2nc3c(c2c1=O)CCCCC3	none
CNC(=O)C1(N2CCC[C@H]2C(=O)N2CCOCC2)CCCCC1	none
C=CCNC(=O)[C@@H]1Cc2cn(Cc3ccncc3)c3cccc(c23)[C@H](CC(C)C)N1	none
Cc1ccc(C(=O)N2CCC(n3cc(-c4nc(C5CC5)no4)nn3)C2)s1 (configuration not stated)	Pf Dd2 growth 10µM
CC(C)c1ccc(NC(=O)N2CCN(c3ccc(Cl)c(Cl)c3)CC2)cc1	none
CCN1c2cc(C(=O)Nc3ccc(OC)c(Cl)c3)ccc2C(=O)N2CCCCCC21 (configuration not stated)	none
Cc1ccc(NC(=O)Cn2nc3n(c2=O)CCCCC3)cc1	none
O=C(NCc1ccccc1)N1CCC(Cc2nc(-c3ccccc3)n[nH]2)C1 (configuration not stated)	none
CN(Cc1cc(C[C@@H]2C[C@H](NCc3ccccn3)C2(C)C)no1)c1ccccc1	none
CCCc1ccc(S(=O)(=O)N2CCC(n3cnnc3C)CC2)cc1	none
c1ccc(-n2cc(CN3CCN(c4nc5ccccc5o4)CC3)nn2)cc1	none
CCOC(=O)C1=C(C)N=C2SC=C(CC(=O)Nc3ccc(OC)cc3)N2C1c1cccc(OC)c1 (configuration not stated)	none
O=C(Nc1ccc(F)c(Cl)c1)N1CCC(Oc2ncccc2C(=O)N2CCOCC2)C1 (configuration not stated)	none
O=C(CCC[C@@H]1[C@H]2CCCN3CCC[C@@H](CN1C(=O)c1ccccc1)[C@@H]23)NCCN1CCCCC1	none
COc1ccc(C2CC(=O)N(Cc3ccc(F)cc3)c3ccccc3S2)cc1 (configuration not stated)	none
CC(C)c1cc(C(=O)N2CCCC(c3ccccc3)(c3ccccc3)C2)n(C)n1	Pf Dd2 growth 3.2µM
CCC(=O)N1CCN(c2nc3c(s2)CC(C(=O)NCc2ccccc2)CC3)CC1 (configuration not stated)	Pf Dd2 growth 7.9µM
CCOc1ccc(CN(CCc2ccc3c(c2)OCO3)Cc2cccc(Br)c2)cc1	none
CC(=O)Nc1ccc(C(=O)N2CCN(c3cc(-c4ccc(F)cc4)[nH]n3)CC2)cc1	none
Cc1noc(C)c1-c1cc2cc(C(C)C)oc2c(-c2cccc(CO)c2)n1	none
CCOc1ccc(C(=O)N2CCC[C@H]2c2nc(-c3ccc(OC)cc3)no2)cc1OCC	none
CCOc1cccc(C(=O)Nc2ccc(NC(=O)c3ccc(Br)cc3)cc2)c1	none
Cc1cc(C(=O)N2CCN(c3ccccc3)CC2)c2c(C)nn(-c3cccc(F)c3)c2n1	none
COCCNC(=O)CN1CN(c2ccccc2)C2(CCN(C(=O)C3CCCCC3)CC2)C1=O	none
COCCOC1CN(C2CCN(C(=O)Nc3ccccc3F)CC2)C12CCCCC2 (configuration not stated)	none
OC1(CN2CCC(OCc3ccccn3)CC2)CNCCOC1 (configuration not stated)	none
